Experiments:
Assay in all cases: PBM; 200 nM protein, PBS
Conditions in all cases: dsDNA, one strand shown
HESX1 [1] = biological target: HESX1 (Homo sapiens, UniProt Q9UBX0 95-180, R165K)
HESX1 [2] = biological target: HESX1 (Homo sapiens, UniProt Q9UBX0 95-180)
HESX1 [3] = biological target: HESX1 (Homo sapiens, UniProt Q9UBX0 95-180, P111T)
HESX1 [4] = biological target: HESX1 (Homo sapiens, UniProt Q9UBX0 95-180, R109Q)
HESX1 [5] = biological target: HESX1 (Homo sapiens, UniProt Q9UBX0 95-180, F115L)
HOXB4 [6] = biological target: HOXB4 (Homo sapiens, UniProt P17483 148-234)
SHOX [7] = biological target: SHOX (Homo sapiens, UniProt O15266 103-189)
HOXB4 [8] = biological target: HOXB4 (Homo sapiens, UniProt P17483 148-234, V174I)
ALX3 [9] = biological target: ALX3 (Homo sapiens, UniProt O95076 139-225, N203Q)
SHOX [10] = biological target: SHOX (Homo sapiens, UniProt O15266 103-189, R173C)
ALX3 [11] = biological target: ALX3 (Homo sapiens, UniProt O95076 139-225)
ALX3 [12] = biological target: ALX3 (Homo sapiens, UniProt O95076 139-225, L168Q)
ALX3 [13] = biological target: ALX3 (Homo sapiens, UniProt O95076 139-225, L168V)
NKX3-2 [14] = biological target: NKX3-2 (Homo sapiens, UniProt P78367 192-278, P234S)
ALX3 [15] = biological target: ALX3 (Homo sapiens, UniProt O95076 139-225, N203S)
NKX3-2 [16] = biological target: NKX3-2 (Homo sapiens, UniProt P78367 192-278)
HOXB9 [17] = biological target: HOXB9 (Homo sapiens, UniProt P17482 171-250, T197M)
HOXB9 [18] = biological target: HOXB9 (Homo sapiens, UniProt P17482 171-250)
ALX1 [19] = biological target: ALX1 (Homo sapiens, UniProt Q15699 118-204, L144V)
ALX1 [20] = biological target: ALX1 (Homo sapiens, UniProt Q15699 118-204, L144R)
HOXB9 [21] = biological target: HOXB9 (Homo sapiens, UniProt P17482 171-250, R186Q)
ALX1 [22] = biological target: ALX1 (Homo sapiens, UniProt Q15699 118-204)
CRX [23] = biological target: CRX (Homo sapiens, UniProt O43186 26-111)
HOXA4 [24] = biological target: HOXA4 (Homo sapiens, UniProt Q00056 201-287, W262R)
ALX4 [25] = biological target: ALX4 (Homo sapiens, UniProt Q9H161 200-286)
ALX4 [26] = biological target: ALX4 (Homo sapiens, UniProt Q9H161 200-286, Q225E)
HOXA4 [27] = biological target: HOXA4 (Homo sapiens, UniProt Q00056 201-287, R217L)
CRX [28] = biological target: CRX (Homo sapiens, UniProt O43186 26-111, E42D)
HOXA4 [29] = biological target: HOXA4 (Homo sapiens, UniProt Q00056 201-287)
CRX [30] = biological target: CRX (Homo sapiens, UniProt O43186 26-111, R41L)
HOXA4 [31] = biological target: HOXA4 (Homo sapiens, UniProt Q00056 201-287, W262F)
Chain of HOXA4 (Homo sapiens, UniProt Q00056 201-287, W262F) (Q00056 201-287 W262F): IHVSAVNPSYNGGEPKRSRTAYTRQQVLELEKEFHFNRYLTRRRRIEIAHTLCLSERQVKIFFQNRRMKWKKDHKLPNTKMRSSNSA

Chain of HESX1 (Homo sapiens, UniProt Q9UBX0 95-180) (Q9UBX0 95-180): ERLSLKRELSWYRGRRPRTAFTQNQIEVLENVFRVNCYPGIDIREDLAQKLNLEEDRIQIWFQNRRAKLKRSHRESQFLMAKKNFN
Chain of HOXB4 (Homo sapiens, UniProt P17483 148-234, V174I) (P17483 148-234 V174I): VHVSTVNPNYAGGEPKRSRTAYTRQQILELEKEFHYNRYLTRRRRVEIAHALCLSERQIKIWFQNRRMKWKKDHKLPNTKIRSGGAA
Chain of HESX1 (Homo sapiens, UniProt Q9UBX0 95-180, R165K) (Q9UBX0 95-180 R165K): as the sequence (Q9UBX0 95-180) above, with R71K counted along it
Chain of HOXB4 (Homo sapiens, UniProt P17483 148-234) (P17483 148-234): as the sequence (P17483 148-234 V174I) above, with I27V counted along it
Chain of HESX1 (Homo sapiens, UniProt Q9UBX0 95-180, P111T) (Q9UBX0 95-180 P111T): as the sequence (Q9UBX0 95-180) above, with P17T counted along it
Chain of HESX1 (Homo sapiens, UniProt Q9UBX0 95-180, F115L) (Q9UBX0 95-180 F115L): as the sequence (Q9UBX0 95-180) above, with F21L counted along it
Chain of SHOX (Homo sapiens, UniProt O15266 103-189) (O15266 103-189): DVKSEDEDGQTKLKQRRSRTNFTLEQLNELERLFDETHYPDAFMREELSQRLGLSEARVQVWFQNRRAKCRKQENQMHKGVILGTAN
Chain of SHOX (Homo sapiens, UniProt O15266 103-189, R173C) (O15266 103-189 R173C): as the sequence (O15266 103-189) above, with R71C counted along it
Chain of HESX1 (Homo sapiens, UniProt Q9UBX0 95-180, R109Q) (Q9UBX0 95-180 R109Q): as the sequence (Q9UBX0 95-180) above, with R15Q counted along it
Chain of ALX1 (Homo sapiens, UniProt Q15699 118-204) (Q15699 118-204): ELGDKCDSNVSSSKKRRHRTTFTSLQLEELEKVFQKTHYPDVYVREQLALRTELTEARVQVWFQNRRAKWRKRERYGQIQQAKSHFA
Chain of NKX3-2 (Homo sapiens, UniProt P78367 192-278) (P78367 192-278): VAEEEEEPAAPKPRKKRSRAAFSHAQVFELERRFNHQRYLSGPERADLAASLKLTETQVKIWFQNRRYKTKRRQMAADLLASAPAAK
Chain of HOXB9 (Homo sapiens, UniProt P17482 171-250, T197M) (P17482 171-250 T197M): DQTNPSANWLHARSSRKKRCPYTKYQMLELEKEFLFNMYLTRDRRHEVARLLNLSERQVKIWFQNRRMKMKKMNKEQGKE
Chain of CRX (Homo sapiens, UniProt O43186 26-111, E42D) (O43186 26-111 E42D): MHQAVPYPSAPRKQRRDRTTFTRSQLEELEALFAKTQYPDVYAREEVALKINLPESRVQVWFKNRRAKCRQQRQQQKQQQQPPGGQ
Chain of HOXB9 (Homo sapiens, UniProt P17482 171-250) (P17482 171-250): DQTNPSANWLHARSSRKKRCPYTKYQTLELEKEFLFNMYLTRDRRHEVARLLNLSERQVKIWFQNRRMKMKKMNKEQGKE
Chain of ALX1 (Homo sapiens, UniProt Q15699 118-204, L144R) (Q15699 118-204 L144R): as the sequence (Q15699 118-204) above, with L27R counted along it
Chain of HOXA4 (Homo sapiens, UniProt Q00056 201-287, R217L) (Q00056 201-287 R217L): as the sequence (Q00056 201-287 W262F) above, with R17L, F62W counted along it
Chain of NKX3-2 (Homo sapiens, UniProt P78367 192-278, P234S) (P78367 192-278 P234S): as the sequence (P78367 192-278) above, with P43S counted along it
Chain of ALX1 (Homo sapiens, UniProt Q15699 118-204, L144V) (Q15699 118-204 L144V): as the sequence (Q15699 118-204) above, with L27V counted along it
Chain of ALX3 (Homo sapiens, UniProt O95076 139-225) (O95076 139-225): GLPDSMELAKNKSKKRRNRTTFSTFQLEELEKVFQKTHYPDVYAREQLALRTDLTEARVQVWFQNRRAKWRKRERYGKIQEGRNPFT
Chain of ALX3 (Homo sapiens, UniProt O95076 139-225, L168V) (O95076 139-225 L168V): as the sequence (O95076 139-225) above, with L30V counted along it
Chain of CRX (Homo sapiens, UniProt O43186 26-111, R41L) (O43186 26-111 R41L): as the sequence (O43186 26-111 E42D) above, with R16L, D17E counted along it
Chain of HOXA4 (Homo sapiens, UniProt Q00056 201-287) (Q00056 201-287): as the sequence (Q00056 201-287 W262F) above, with F62W counted along it
Chain of CRX (Homo sapiens, UniProt O43186 26-111) (O43186 26-111): as the sequence (O43186 26-111 E42D) above, with D17E counted along it
Chain of ALX4 (Homo sapiens, UniProt Q9H161 200-286, Q225E) (Q9H161 200-286 Q225E): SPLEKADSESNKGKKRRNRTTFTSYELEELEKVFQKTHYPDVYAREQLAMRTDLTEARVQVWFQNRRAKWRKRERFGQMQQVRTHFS
Chain of ALX4 (Homo sapiens, UniProt Q9H161 200-286) (Q9H161 200-286): as the sequence (Q9H161 200-286 Q225E) above, with E26Q counted along it
Chain of ALX3 (Homo sapiens, UniProt O95076 139-225, L168Q) (O95076 139-225 L168Q): as the sequence (O95076 139-225) above, with L30Q counted along it
Chain of HOXA4 (Homo sapiens, UniProt Q00056 201-287, W262R) (Q00056 201-287 W262R): as the sequence (Q00056 201-287 W262F) above, with F62R counted along it
Chain of ALX3 (Homo sapiens, UniProt O95076 139-225, N203S) (O95076 139-225 N203S): as the sequence (O95076 139-225) above, with N65S counted along it
Chain of ALX3 (Homo sapiens, UniProt O95076 139-225, N203Q) (O95076 139-225 N203Q): as the sequence (O95076 139-225) above, with N65Q counted along it
Chain of HOXB9 (Homo sapiens, UniProt P17482 171-250, R186Q) (P17482 171-250 R186Q): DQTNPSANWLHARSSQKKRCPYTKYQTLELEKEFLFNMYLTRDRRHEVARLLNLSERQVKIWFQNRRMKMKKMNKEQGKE

AACCTATT
binding signal (HESX1 [1]): 8.08 upbm affinity estimate (log intensity, higher = more binding, comparable within an allelic series)
binding signal (HESX1 [2]): 8.17 upbm affinity estimate (log intensity, higher = more binding, comparable within an allelic series)
binding signal (HESX1 [3]): 7.48 upbm affinity estimate (log intensity, higher = more binding, comparable within an allelic series)

AGTTCAGC
binding signal (HESX1 [1]): 6.57 upbm affinity estimate (log intensity, higher = more binding, comparable within an allelic series)
binding signal (HESX1 [2]): 6.45 upbm affinity estimate (log intensity, higher = more binding, comparable within an allelic series)
binding signal (HESX1 [4]): 6.48 upbm affinity estimate (log intensity, higher = more binding, comparable within an allelic series)
binding signal (HESX1 [3]): 6.48 upbm affinity estimate (log intensity, higher = more binding, comparable within an allelic series)
binding signal (HESX1 [5]): 6.59 upbm affinity estimate (log intensity, higher = more binding, comparable within an allelic series)

GACTGGCC
binding signal (HOXB4 [6]): 7.7 upbm affinity estimate (log intensity, higher = more binding, comparable within an allelic series)
binding signal (SHOX [7]): 7.34 upbm affinity estimate (log intensity, higher = more binding, comparable within an allelic series)
binding signal (HOXB4 [8]): 7.58 upbm affinity estimate (log intensity, higher = more binding, comparable within an allelic series)
binding signal (ALX3 [9]): 7.82 upbm affinity estimate (log intensity, higher = more binding, comparable within an allelic series)
binding signal (SHOX [10]): 7.31 upbm affinity estimate (log intensity, higher = more binding, comparable within an allelic series)
binding signal (ALX3 [11]): 7.84 upbm affinity estimate (log intensity, higher = more binding, comparable within an allelic series)
binding signal (ALX3 [12]): 7.72 upbm affinity estimate (log intensity, higher = more binding, comparable within an allelic series)
binding signal (ALX3 [13]): 7.77 upbm affinity estimate (log intensity, higher = more binding, comparable within an allelic series)
binding signal (NKX3-2 [14]): 10.5 upbm affinity estimate (log intensity, higher = more binding, comparable within an allelic series)
binding signal (ALX3 [15]): 7.91 upbm affinity estimate (log intensity, higher = more binding, comparable within an allelic series)
binding signal (NKX3-2 [16]): 10.5 upbm affinity estimate (log intensity, higher = more binding, comparable within an allelic series)

CATTAGAG
binding signal (HESX1 [1]): 8.32 upbm affinity estimate (log intensity, higher = more binding, comparable within an allelic series)
binding signal (HESX1 [2]): 8.46 upbm affinity estimate (log intensity, higher = more binding, comparable within an allelic series)
binding signal (HESX1 [5]): 6.84 upbm affinity estimate (log intensity, higher = more binding, comparable within an allelic series)

TCCTGCCA
binding signal (HESX1 [1]): 6.57 upbm affinity estimate (log intensity, higher = more binding, comparable within an allelic series)
binding signal (HESX1 [2]): 6.47 upbm affinity estimate (log intensity, higher = more binding, comparable within an allelic series)
binding signal (HESX1 [4]): 6.52 upbm affinity estimate (log intensity, higher = more binding, comparable within an allelic series)
binding signal (HESX1 [3]): 6.56 upbm affinity estimate (log intensity, higher = more binding, comparable within an allelic series)
binding signal (HESX1 [5]): 6.6 upbm affinity estimate (log intensity, higher = more binding, comparable within an allelic series)

CGGGAGAG
binding signal (HOXB4 [6]): 7.57 upbm affinity estimate (log intensity, higher = more binding, comparable within an allelic series)
binding signal (SHOX [7]): 6.89 upbm affinity estimate (log intensity, higher = more binding, comparable within an allelic series)
binding signal (HOXB9 [17]): 8.56 upbm affinity estimate (log intensity, higher = more binding, comparable within an allelic series)
binding signal (HOXB9 [18]): 8.56 upbm affinity estimate (log intensity, higher = more binding, comparable within an allelic series)
binding signal (HOXB4 [8]): 7.66 upbm affinity estimate (log intensity, higher = more binding, comparable within an allelic series)
binding signal (ALX1 [19]): 6.33 upbm affinity estimate (log intensity, higher = more binding, comparable within an allelic series)
binding signal (SHOX [10]): 7.16 upbm affinity estimate (log intensity, higher = more binding, comparable within an allelic series)
binding signal (ALX1 [20]): 6.21 upbm affinity estimate (log intensity, higher = more binding, comparable within an allelic series)
binding signal (HOXB9 [21]): 8.56 upbm affinity estimate (log intensity, higher = more binding, comparable within an allelic series)
binding signal (ALX1 [22]): 6.23 upbm affinity estimate (log intensity, higher = more binding, comparable within an allelic series)

CAGGACCC
binding signal (HOXB4 [6]): 7.14 upbm affinity estimate (log intensity, higher = more binding, comparable within an allelic series)
binding signal (CRX [23]): 8.22 upbm affinity estimate (log intensity, higher = more binding, comparable within an allelic series)
binding signal (HOXA4 [24]): 9.96 upbm affinity estimate (log intensity, higher = more binding, comparable within an allelic series)
binding signal (ALX4 [25]): 7.85 upbm affinity estimate (log intensity, higher = more binding, comparable within an allelic series)
binding signal (ALX4 [26]): 8.07 upbm affinity estimate (log intensity, higher = more binding, comparable within an allelic series)
binding signal (HOXA4 [27]): 9.81 upbm affinity estimate (log intensity, higher = more binding, comparable within an allelic series)
binding signal (HOXB4 [8]): 7.15 upbm affinity estimate (log intensity, higher = more binding, comparable within an allelic series)
binding signal (CRX [28]): 8.19 upbm affinity estimate (log intensity, higher = more binding, comparable within an allelic series)
binding signal (HOXA4 [29]): 9.67 upbm affinity estimate (log intensity, higher = more binding, comparable within an allelic series)
binding signal (CRX [30]): 8.24 upbm affinity estimate (log intensity, higher = more binding, comparable within an allelic series)
binding signal (HOXA4 [31]): 9.89 upbm affinity estimate (log intensity, higher = more binding, comparable within an allelic series)
